Assay outcomes from PubChem.
D2 ag-1: HTS Assay for Allosteric Agonists of the Human D2 Dopamine Receptor: Primary Screen for Agonists | D(2) dopamine receptor (Homo sapiens), P14416 | HEK293 T-REx D2 cells, calcium flux agonist mode | AID 485358, 2010 | 340,000 tested, 0.53% active | activation, % at 2 µM;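 active = activation over 3 SD above normal in the single-dose calcium agonist read, cut at about 30% in these data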; note: 0% is about no effect
Target sequence (P14416 whole entry, looked up): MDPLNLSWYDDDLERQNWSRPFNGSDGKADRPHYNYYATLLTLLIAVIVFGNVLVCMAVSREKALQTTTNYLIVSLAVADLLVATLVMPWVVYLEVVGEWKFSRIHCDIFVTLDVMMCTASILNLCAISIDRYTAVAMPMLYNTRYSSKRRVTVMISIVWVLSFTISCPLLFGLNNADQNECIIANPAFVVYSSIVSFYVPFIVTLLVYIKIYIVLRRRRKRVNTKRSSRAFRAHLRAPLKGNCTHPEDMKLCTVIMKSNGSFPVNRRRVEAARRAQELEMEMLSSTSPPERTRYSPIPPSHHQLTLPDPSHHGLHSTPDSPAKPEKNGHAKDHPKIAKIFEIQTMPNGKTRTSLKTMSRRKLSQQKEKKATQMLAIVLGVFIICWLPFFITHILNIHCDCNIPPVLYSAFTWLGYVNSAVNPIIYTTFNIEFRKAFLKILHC
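HEK293 Trex D2 cells, tetracycline-induced, o/n 30 C 5% CO2; no-wash Ca dye, RT 30–90 min; 10-cycle baseline, 23 nl cpd added, kinetic Ca read 180 s; agonist hits = positive Ca response.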
D2 PAM-1: HTS Assay for Positive Allosteric Modulators of the Human D2 Dopamine Receptor: Primary Screen for Potentiators | D(2) dopamine receptor (Homo sapiens), P14416 | HEK293 T-REx D2, calcium flux, EC20 dopamine potentiation | potentiation, % at 10 µM | 340,000 tested, 0.34% active | AID 485347, 2010;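 active = potentiation over 3 SD above the plate norm, cut at about 30% in these data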; note: 0% is about no effect
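Potentiation of an EC20 dopamine calcium response measured kinetically over 180 s, after a preceding 180 s compound-only read flagging agonists. Cells: inducible Hek293 Trex D2 line, 4000/well, cultured overnight at 30 C before dye loading.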
D2 antag: HTS Assay for Allosteric Antagonists of the Human D2 Dopamine Receptor: Primary Screen for Antagonists | HEK293 TREx D2 cells, calcium flux, dopamine EC80 | D(2) dopamine receptor (Homo sapiens), P14416 | 340,000 tested, 2% active | inhibition, % at 10 µM | AID 485344, 2010; in the data active = inhibition above about 30%; inactive = below that, where a call was filed; note: 0% is about no effect
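In this primary screen, negative modulation is detected by tracking calcium flux after an EC80 dopamine challenge in inducible HEK293 T-REx D2 cells preexposed to test compound for 180 s.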
D2 PAM-2: Beta-Arrestin HTS for Positive Allosteric Modulators of the Human D2 Dopamine Receptor: Potentiators. D(2) dopamine receptor (Homo sapiens), P14416. DiscoveRx D2 beta-arrestin cells, luminescence, 90 min; 100% = 57 uM dopamine signal. potentiation, % (no concentration beside the values). 360,000 tested, 0.23% active; in the data active = potentiation above about 50%; inconclusive = mostly about 30% to 49%
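D2 cells co-treated with compound plus 50 nM dopamine (EC20) for 90 min at 37 deg C to detect potentiation. Beta-arrestin recruitment was read as enzyme-fragment luminescence after 1 h at ambient temperature. Full response was set by 57 uM dopamine.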
D2 ag-2: Beta-Arrestin HTS for Positive Allosteric Modulators of the Human D2 Dopamine Receptor: Agonists; DiscoveRx PathHunter D2 beta-arrestin, luminescence, 90 min; 100% = 57 uM dopamine signal; activation, % (test concentration not listed); 360,000 tested, 0.084% active; in the data active = activation above about 40%; inconclusive = between about 15% and that limit
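Agonist mode: compounds alone added to overnight-plated D2 PathHunter cells for 90 min at 37 C, with 57 uM final dopamine (EC100) defining full response. Beta-arrestin recruitment detected by chemiluminescent reagent, read after 1 h at ambient temperature.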
* = called active by the depositor; u = inconclusive; x = no result shown; ! = not confirmed by another sample. In the library only some 2.4% were active in any assay of this set; here they are far more common.

SMILES	D2 ag-1	D2 PAM-1	D2 antag	D2 PAM-2	D2 ag-2
CCC1Oc2nc(SC)nnc2-c2ccccc2N1C(=O)c1ccccc1 (configuration not stated)	-1	0	34*	-7	-3
COc1cc(NC(=O)c2cc(-c3ccccc3)on2)cc(OC)c1OC	-1	-3	-1	-23	-4
COc1ccc(NC(=O)CCc2c(C)nc3c(-c4ccccc4)c(C)nn3c2C)cc1Cl	0	-4	x	x	x
CCN1CCCC1CNC(=O)c1cc(S(N)(=O)=O)ccc1OC (configuration not stated)	x	x	x	-33	-6
Cc1ccccc1NC(=O)CC1SCCNC1=O (configuration not stated)	-1	4	45*	-4	-2
COC(=O)c1scc(-c2ccc(C)cc2)c1S(=O)(=O)N1CCN(c2cccc(OC)c2)CC1	0	-5	x	x	x
C=CCn1c(CNC(=O)c2ccccc2F)nnc1SCc1nc2ccccc2c(=O)[nH]1	x	38*	x	-31	13
O=[N+]([O-])c1ccc(/C=N/NC(=S)Nc2ccc(Cl)cc2Cl)s1	2	-7	45*	-10	-3
Cc1ccc(C)c(CSc2nc3ccncc3n2CC(=O)Nc2ccc(N(C)C)cc2)c1	0	-4	x	x	x
Cc1nc(Oc2ccccc2)c2ccsc2n1	-2	30*	5	-7	-3
O=C(NCc1ccccc1)c1nc(-c2cccs2)no1	-2	-1	36*	-1	-8
O=C(Cc1ccccc1[N+](=O)[O-])NCc1ccc(Cl)cc1Cl	-3	6	33*	7	-1
COc1ccc(C(CNC(=O)C(C)(C)Oc2ccc(Cl)cc2)N2CCOCC2)cc1 (configuration not stated)	x	x	x	-36	-7
CCN1CCOC(=O)C1CC(=O)Nc1cc(C)ccc1OC (configuration not stated)	1	17	x	x	x
CCOc1ccc(CNC(=O)C2CCCN(S(C)(=O)=O)C2)cc1OC (configuration not stated)	0	4	52*	-7	-1
CCOc1ccc(CCn2c(-c3ccco3)nc3ccccc3c2=O)cc1OCC	0	-23	36*	1	-2
CCSc1oc(-c2ccco2)nc1S(=O)(=O)c1ccc(F)cc1	0	16	-7	-7	-3
COc1ccc(Cl)cc1C(=O)NCC(c1ccco1)N1CCCC1 (configuration not stated)	-1	-17	29	-20	-2
Cc1cccc(-c2nc3scc(CCNS(=O)(=O)c4ccc5c(c4)OCCO5)n3n2)c1	0	10	x	x	x
Cc1cccc(C(=O)Nc2ccc3nc(SCC(=O)N4CCCC4)sc3c2)c1	0	10	x	x	x
CC(=O)/C(=N\Nc1ccccc1)Oc1ccc([N+](=O)[O-])cc1	0	34*	11	1	0
O=C(c1ccc(-c2ccccc2)cc1)C1CCCN(Cc2ccncc2)C1 (configuration not stated)	0	-38	75*	-16	5
O=C(CN1CCN(Cc2ccc(Cl)cc2)C1=O)NCCCN1CCN(c2ccc(F)cc2)CC1	-1	-24	-14	-14	3
COc1ccc(-c2cc(C(=O)N3CCOCC3)no2)cc1	-1	-15	35*	1	-3
CC(Oc1coc(CN2CCN(C(=O)c3ccco3)CC2)cc1=O)c1ccccc1 (configuration not stated)	31*	-3	-3	-22	4
SMILES	D2 ag-1	D2 PAM-1	D2 antag	D2 PAM-2	D2 ag-2
CCNC(=S)Nc1cc2oc3ccccc3c2cc1OC	0	-13	-2	-15	-5
COC(=O)C1=CO[C@@H](O[C@@H]2O[C@H](CO)[C@@H](O)[C@H](O)[C@H]2O)C2C(CO)=CCC12 (some centres not stated)	x	x	x	-50	2
CC1(C)S[C@@H]2[C@H](NC(=O)C(C(=O)O)c3ccccc3)C(=O)N2[C@H]1C(=O)O (some centres not stated)	1	8	33*	5	-6
COc1ccccc1CCNC(=O)C(=O)NCC1OCCCN1S(=O)(=O)c1cc(C)ccc1C (configuration not stated)	-1	-1	34*	-11	-2
CCCCCCCNC(=O)C1(CC2CC(c3ccc(Cl)cc3)=NO2)CCN(C(=O)c2cc(OCC)c(OCC)c(OCC)c2)CC1 (configuration not stated)	1	-11	44*	-7	0
Cc1ccc(-c2nc3c(c(=O)c4ccccc4n3C)c(=O)n2Cc2ccco2)cc1	4	12	36*	8	4
Cc1ccc(C(=O)N/N=C\c2ccc(-c3ccc(Cl)cc3)o2)cn1	1	30*	18	-14	3
O=C(O)CCCCCNS(=O)(=O)/C=C/c1ccccc1	0	2	6	-3	-3
COc1ccc(CNC(=O)CN(C(=O)c2snc(C(N)=O)c2N)c2ccc(OC)c(OC)c2)cc1	0	-5	31*	2	3
Cc1ccc2nc(SCc3nc(-c4ccc(Cl)cc4)no3)[nH]c2c1	0	-6	x	x	x
CC(=O)Nc1cccc(C(=O)/C=C/c2ccc(N(C)C)cc2)c1	86*	-3	35*	u	6
COc1ccc(-c2onc(C)c2C)cc1S(=O)(=O)N1c2ccccc2CC1C (configuration not stated)	0	2	x	x	x
Cc1ccc(NC(=O)C2OCCc3ccccc32)cc1C (configuration not stated)	-2	12	42*	-7	-4
Cc1cc2nc3c(=O)n(C)c(=O)n(C)c3nc2cc1N=CN(C)C	10	8	x	x	x
COC(=O)c1ccc(OCC(O)CN2CCN(C(=O)c3ccco3)CC2)cc1 (configuration not stated)	0	6	11	22	u
CCn1cc(C(=O)NCCc2ccc(Cl)cc2)c(=O)c2cc(S(=O)(=O)N(C)C)ccc21	0	7	-9	-4	1
CC1Cc2cc(S(=O)(=O)NCc3ccccc3Cl)ccc2N1C(=O)C1CCC1 (configuration not stated)	0	x	x	x	x
CN1C(C(=O)Nc2ccc(OC(F)(F)F)cc2)=CC(c2ccc3c(c2)OCO3)=NS1(=O)=O	0	75*!	-20	-2	2
Cc1cccc2c(=O)cc(CSCC(=O)Nc3ccc(Cl)cc3)[nH]c12	-1	-5	x	x	x
COc1ccc(-c2[nH]nc3nc(-c4cc(Br)ccc4OC)cc(C(=O)O)c23)cc1	-1	0	x	x	x
O=C(CSc1nc2sc3c(c2c(=O)[nH]1)CCCC3)NCCO	0	-8	42*	-8	-6
COC(=O)c1c(NS(=O)(=O)c2cccs2)sc2c1CCCC2	0	9	41*	-2	-2
